This note sets out measurements from PMC4552634, “A New Set of Chemical Starting Points with Plasmodium falciparum Transmission-Blocking Potential for Antimalarial Drug Discovery” (PLoS ONE, 2015).

The campaign covered roughly 13,000 compounds. About 3,200 (25%) showed an effect of 50% or more. Some of the results follow.

The assay has as its system P. falciparum stage V gametocytes. Also noted: BacTiter-Glo ATP luminescence viability of purified stage V gametocytes in 384-well plates, per cent inhibition versus DMSO. The following applies: 48 h, 5 µM; inhibitor.
For `COc1ccc2ncc(F)c(CCN3CC(O)C(CNCc4ccc5c(n4)NC(=O)CS5)C3)c2c1` (stereo not shown) [TCMDC-136187], the “% Inhibition” value is listed as 16.49%.
Under `Cc1cc(N[C@@H](Cc2ccccc2)C(=O)Nc2ccccc2)nc(NCCc2ccccc2)n1` [TCMDC-134777] stands 63.66%.
As to `N#Cc1ccc(N(CCCO)Cc2ccccc2C(F)(F)F)cc1C(F)(F)F` [TCMDC-134689], the “% Inhibition” value is 3.655%.
Regarding `N#Cc1ccc(CN2CCC(Oc3ccc(NC(=O)c4ccsc4)cc3Cl)C2)cc1` (stereo not drawn) [TCMDC-133961], the “% Inhibition” value came out at 27.45%.
Turning to `Cc1nc(-c2cccc(Nc3nccc(NCC(O)c4ccc(C(F)(F)F)cc4)n3)c2)cs1` (stereo not shown) [TCMDC-136591], the “% Inhibition” value turned out to be 22.87%.
For the compound `Cc1cc(NC(=O)Nc2ccc(C(C)(C)C)cc2)c2ccccc2n1` [TCMDC-139981], the “% Inhibition” value came to 63.23%.
Under `O=S(=O)(NCCN1CCCC1)c1cccc(-c2cccc(CNCc3ccc(F)cc3)c2)c1` [TCMDC-132276] stands 98.39%; under `O=C(O)c1ccc(OCOCOc2ccc(C(=O)O)c(O)c2)cc1O` [TCMDC-131764], 13.72%; under `Cc1cc(N[C@@H](CC(C)C)C(=O)NCc2cccc(F)c2)nc(NCCc2ccccc2)n1` [TCMDC-134870], 54.62%.
Regarding `CCOc1cc(C(=O)Nc2ccc3nc(N4CCCCC4)cc(C)c3c2)cc(OCC)c1OCC` [TCMDC-125449], the “% Inhibition” value is recorded as -1.386%.
Turning to `COc1ccccc1-c1ccc(CNC(=O)C(CN2CCN(C)CC2)c2ccccc2)cc1` (stereo not shown) [TCMDC-136897], the “% Inhibition” value came to 12.07%.
For `COc1cc2c(cc1C=CC(=O)N1CCN(Cc3nc4sc(C)c(C)c4c(=O)[nH]3)CC1)OC(C)C2` (stereo not shown) [TCMDC-132412], the “% Inhibition” value is -4.453%.
The same measure for `O=C(Nc1ccc(-c2nc3ccccc3[nH]2)cc1)C1CCN(Cc2ccccc2)CC1` [TCMDC-124891]: -65.72%; for `CN(C)Cc1cccc2[nH]c(-c3csc(Cc4cc(Cl)ccc4OCc4ccccc4)n3)nc12` [TCMDC-132174]: 97.26%; for `CC(=O)N1N=C(c2cccs2)Sc2c1nc(-c1ccc(Cl)cc1)n2C(C)=O` [TCMDC-124898]: 78.97%.
Consider `Cc1[nH]cnc1Cc1ccc2c(c1O)c1ccccc1n2C` [TCMDC-131955], for which the “% Inhibition” value was -82.46%.
As to `CCc1nc2nc(C)cc(Nc3cc(C)cc(C)c3)n2n1` [TCMDC-124402], the “% Inhibition” value was found to be 51.49%.
Regarding `COc1cc(Cc2cnc(N)nc2N)cc(OCCCCc2ccc([N+](=O)[O-])cc2)c1OC` [TCMDC-137901], the “% Inhibition” value turned out to be 2.332%.
The same measure for `O=C(Nc1cccc(C(F)(F)F)c1)c1ccc(S(=O)(=O)NCC2CCN(CC3CCCCC3)CC2)cc1` [TCMDC-132776]: 87.8%; for `CCN(CC)CCc1ccc2c(=O)cc(CCc3cccc(F)c3F)n(CC(=O)N(C)Cc3ccc(-c4ccc(C(F)(F)F)cc4)cc3)c2c1` [TCMDC-141559]: 137.8%; for `Cc1c(F)cc(C(=O)NC2CC2)cc1-c1ccc2c(c1)c(C)nn2S(=O)(=O)c1cccs1` [TCMDC-135260]: 59.41%.
As for `O=C(Nc1ccc(C(F)(F)F)cc1)c1cc(Br)cnc1NCCCn1ccnc1` [TCMDC-136699], the “% Inhibition” value is reported as 4.282%.
Regarding `N#Cc1cccc(C(=O)Nc2ccc(-c3cccc(CN4CCC(O)CC4)c3)cc2)c1` [TCMDC-132670], the “% Inhibition” value is listed as -58.6%.
As for `N#Cc1ccc(C(=O)Nc2cccc(-c3ccc(CN4CCCC4)cc3)c2)cc1` [TCMDC-132639], the “% Inhibition” value is 23.71%.
The same measure for `Cc1noc(C)c1-c1ccc2c(Nc3ccccc3N3CCOCC3)c(C(=O)NCc3ccccc3)cnc2c1.Cl` [TCMDC-136667]: -0.5011%; for `CCC(C)OC(=O)C1=C(C)NC2=C(C(=O)CC(c3ccc(OC)c(OC)c3)C2)C1c1ccc(C)o1` (stereo not shown) [TCMDC-123735]: 31.33%; for `O=C(C=Cc1ccc(Cl)c(Cl)c1)NCCCCCN1CCC(CCNC(=O)c2cccc3ccccc23)CC1` [TCMDC-139565]: 43.11%.
Turning to `O=C(C=Cc1ccc(F)c(Br)c1)N1CCC(CN2CCC(c3c[nH]c4ccccc34)CC2)CC1` [TCMDC-139914], the “% Inhibition” value is recorded as -25.75%.
Take `CC1(C)CC(=O)c2c(O)cc(OCc3ccncc3)cc2O1` [TCMDC-131348]: the “% Inhibition” value is recorded as -21.15%.
The same measure for `O=C(CSc1nc(-c2ccccc2Cl)ns1)Nc1ccc2c(c1)OCO2` [TCMDC-124546]: 53.36%; for `CC1CCC(NCc2c(O)ccc3ccccc23)CC1` (stereo not shown) [TCMDC-137602]: -21.28%.
Consider `N#Cc1ccc(N2CCN(Cc3ccc(-c4ccc(-c5nc6cc(C(F)(F)F)ccc6[nH]5)s4)cc3)CC2)nc1.O=C(O)C(F)(F)F` [TCMDC-133110], for which the “% Inhibition” value was determined as -11.35%.
The same measure for `Cn1nccc1C(=O)NCCNCc1ccc(-c2cccc(-c3nc4ccccc4[nH]3)c2)cc1.O=C(O)C(F)(F)F` [TCMDC-132562]: -0.1444%; for `CC(C)c1ccc(Cn2cc(-c3ccncc3)c3cc(OCc4ccccc4)ccc32)cc1` [TCMDC-137225]: 2.514%; for `O=C(NCCOc1ccccc1)[C@H](Cc1ccccc1)Nc1ccnc(NCC2CCCCC2)n1` [TCMDC-134710]: 2.198%.
`CN(C)CCN1CCN(Cc2ccc(-c3cccc(-c4nc5ccccc5[nH]4)c3)cc2)CC1` [TCMDC-133795]: the “% Inhibition” value worked out at 73.83%.
Under `Cc1ccc(C2CCN(CCCCNC(=O)c3ccc(NC(=O)c4ccc(Cl)cc4)cc3)CC2)c(OCC(F)(F)F)c1` [TCMDC-138572] stands -14.71%; under `O=C(NCC1CC1)C1CCN(C(c2ccccc2)c2ccc(Cl)c(Cl)c2)CC1` (stereo not drawn) [TCMDC-135515], 70.5%; under `COc1cc2c(cc1OC)CN(CCc1ccc(NC(=O)c3cc4cc(Cl)ccc4[nH]3)cc1)CC2` [TCMDC-138249], -9.297%.
For `COC(=O)c1ccc2nc(-c3cc(OC)c(O)c(C(=O)NC4CCN(Cc5ccccc5)CC4)c3)[nH]c2c1` [TCMDC-140427], the “% Inhibition” value is listed as 6.107%.
Consider `CCNc1cc(C(=O)N[C@@H](Cc2ccccc2)[C@H](O)CNC2(CCC(C)C)CC2)cc(N2CCCCS2(=O)=O)c1` [TCMDC-135245], for which the “% Inhibition” value is reported as 4.245%.
For the compound `Cl.c1ccc2c(Nc3ccc(OCCOCCOc4ccc(Nc5c6ccccc6nc6ccccc56)cc4)cc3)c3ccccc3nc2c1` [TCMDC-137355], the “% Inhibition” value came to 108.9%.
For the compound `Ic1cc(CNC2CCCCC2)ccc1OCc1cccc(COc2ccc(CNC3CCCCC3)cc2I)c1` [TCMDC-137261], the “% Inhibition” value stood at 115.7%.
For `Nc1nccc2ccc(-c3ccncc3)cc12` [TCMDC-138929], the “% Inhibition” value is 32.25%.
Under `NC(N)=NN=CC(=O)Nc1ccc(Cl)c(Cl)c1` [TCMDC-137466] stands -3.448%; under `CC(=O)Nc1cccc(Nc2c3ccccc3nc3ccccc23)c1` [TCMDC-123741], -71.42%.
